Bioassay records as filed in PubChem BioAssay.
In the library only some 1.6% were active in any assay of this set; here they are far more common.
IMPase Li inh – cell-permeable IMPase inhibitors with lithium potentiation; CHO-M1 cells, IP1 TR-FRET (IP-One), carbachol + lithium; Potency, µM (top dose mostly 59.4 µM), inactives show at the highest dose activity, negative = IMPase inhibition, hits mostly inhibitors; actives 0.35% (n = 210,000);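 also: IP1 builds up when IMPase is blocked and the TR-FRET signal falls; potency is read from the fitted curve at half-maximal effect; plate controls were basal vehicle for no effect and high inhibitor control for full effect; nearly all actives have a fitted effect of over 50% in size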
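Steps: plate 2000 CHO-M1 cells per well and culture 16–30 h; add compound and lithium; incubate 30 min, 37C; add d2-IP1 tracer and Eu cryptate anti-IP1 antibody in lysis buffer; read after 10 min at room temperature.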
NPSR antag – neuropeptide S receptor (human) antagonism, cAMP; Potency, µM (highest dose often 38.3 µM), for the others: top-dose activity change, negative = inhibition, usual class: inhibitors; CHO-NPSR cells, cAMP TR-FRET, antagonist mode; Q6W5P4; actives 1% (n = 220,000); also: potency is read from the fitted curve at half-maximal effect; % is scaled to controls: 0 for no effect and ±100 for the full control effect; nearly all actives have a fitted effect of over 50% in size
Target sequence (Q6W5P4 whole entry, looked up): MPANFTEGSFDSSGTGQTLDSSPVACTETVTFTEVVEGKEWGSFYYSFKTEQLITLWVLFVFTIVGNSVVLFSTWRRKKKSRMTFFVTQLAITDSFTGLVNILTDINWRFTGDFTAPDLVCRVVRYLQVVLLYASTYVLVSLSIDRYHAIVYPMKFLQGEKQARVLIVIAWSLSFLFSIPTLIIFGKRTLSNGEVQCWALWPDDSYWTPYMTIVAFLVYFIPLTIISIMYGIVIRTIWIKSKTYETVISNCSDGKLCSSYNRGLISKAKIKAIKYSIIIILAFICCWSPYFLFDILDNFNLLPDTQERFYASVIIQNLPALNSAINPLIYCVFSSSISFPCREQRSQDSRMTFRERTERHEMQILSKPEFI
HTT ATP protect – Huntington cell model cytoprotection by ATP luminescence. PC12 HTT-Q103 induced, cytoprotection, ATP luminescence, 40 h. Potency, µM (doses to about 56.4 µM), inactives show cytoprotection (ATP increase), most hits filed as activators. actives 0.14% (n = 230,000); also: potency is read from the fitted curve at half-maximal effect; % of control where 0% means no effect; nearly all actives have a fitted effect of over 45% in size
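Compounds added alongside 100 nM tebufenozide, which induces toxic Q103 huntingtin exon 1-GFP in stable PC12 cells; surviving cells quantified by luminescent ATP measurement. Medium: phenol red-free DMEM, 5% equine and 5% calf serum.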
HttQ103 aggreg – reduces HttQ103-GFP aggregates in PC12 cells; PC12 HttQ103-GFP aggregates, Acumen cytometry, 40 h; Potency, µM (titrated, usually from 46.1 µM), inactives show at the highest dose activity change, negative = inhibition, hits mostly inhibitors; actives 1.1% (n = 220,000); AID 1688; also: potency is read from the fitted curve at half-maximal effect; % is scaled to controls: 0 for no effect and ±100 for the full control effect; nearly all actives have a fitted effect of over 60% in size
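Ecdysone-promoter PC12 model expressing HTT exon 1 Q103 fused to GFP, induced by tebufenozide at 100 nM final. Compounds titrated; aggregates sized 1–25 µm scored on a 488 nm laser cytometer.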
IMPase inh – IMPase inhibition in cells; P97697; CHO-M1 cells, IP1 accumulation, HTRF TR-FRET ratio; inhibition (IP1 accumulation), % at 46.1 µM; 120,000 tested, under 10 active; AID 901; active = well fitted curve in the direction sought with a large enough effect in the signal ratio, not every such curve was filed as active; inconclusive = small, poorly fitted or top-dose-only effect, or a change in a side signal; inactive = no such curve, though single readings can be large or run the other way; the % refers to the signal ratio;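 also: cells stimulated with carbachol in lithium chloride buffer; plate controls were DMSO basal wells for no effect and reference inhibitor wells for full effect; higher means more IMPase inhibition seen as more IP1 and lower FRET ratio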
Target sequence (P97697 whole entry, looked up): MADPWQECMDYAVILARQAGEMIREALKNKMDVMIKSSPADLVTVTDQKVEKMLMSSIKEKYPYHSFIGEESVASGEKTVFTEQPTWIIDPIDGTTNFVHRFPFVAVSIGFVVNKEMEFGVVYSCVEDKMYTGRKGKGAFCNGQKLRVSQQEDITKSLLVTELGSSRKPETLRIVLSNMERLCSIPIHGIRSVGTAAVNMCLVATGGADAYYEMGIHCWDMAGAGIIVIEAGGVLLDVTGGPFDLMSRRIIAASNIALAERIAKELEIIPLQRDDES
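Seeded CHO-M1 cells were dosed with compound at up to 46 uM, stimulated with carbachol for 30 min, then lysed in IP-One detection reagents. Higher IP1 lowers the TR-FRET signal.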
LMNA splice mod – changes lamin A minigene splicing in HeLa cells; HeLa LMNA splicing GFP/RFP minigene ratio, 48 h; Potency, µM (highest dose often 46.1 µM), inactives show top-dose ratio change, negative = inhibition, most hits filed as inhibitors; actives 0.01% (n = 200,000); AID 1487; active = well fitted inhibition curve with a large enough effect in the signal ratio, with a control signal flat, not every such curve was filed as active; inconclusive = small, poorly fitted or top-dose-only effect, or effect the other way, or a change in a side signal; the % refers to the signal ratio; also: potency is read from the fitted curve at half-maximal effect; % is scaled to controls: 0 for no effect and ±100 for the full control effect
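S3 HeLa stable clones carrying a lamin A-EGFP splicing minigene plus DsRed2 were seeded at 600 cells/well in Opti-MEM with 2% FBS, pin-dosed and incubated 48 h at 37°C. Acumen cytometry (488 nm) gave the GFP/RFP total-intensity ratio.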
* hit, by the source's call; ? = inconclusive; nt = no result given; [ ] = dose if it differs, or a comment. Unless noted, calls follow the shape of the dose curve; as a rule, active = well fitted curve in the direction sought with a large enough effect; inconclusive = small, poorly fitted or top-dose-only effect, or another doubt; inactive = no such curve, though single readings can be large; an effect the other way counts as inactive or inconclusive.

SMILES	IMPase Li inh	NPSR antag	HTT ATP protect	HttQ103 aggreg	IMPase inh	LMNA splice mod
C[n+]1c2cc(N)ccc2cc2ccc(N)cc21	32.0%	nt	-75.7%	10µM*	nt	?
Cc1ccc2nc(N3CCN(C)CC3)[nH]c2c1	26.2%[38.3 µM]	-10.3%[46.1 µM]	-16.3%	7.0%	8.8	0.9%
C=C(C)[C@H]1[C@H]2OC(=O)[C@@H]1[C@]1(O)C[C@H]3O[C@]34C(=O)O[C@H]2[C@]14C	nt	nt	-3.3%	nt	nt	nt
CCCN1CC[C@@H]2c3cc(O)ccc3CC[C@H]21	nt	nt	15.8%[1.9 µM]	nt	7.0	nt
CCN1C[C@@]2(C)CC[C@H](O)[C@@]34[C@@H]5C[C@H]6[C@H](O)[C@@H]5[C@](O)(C[C@@H]6OC)[C@H](C[C@@H]23)[C@H]14	nt	nt	7.9%	nt	nt	nt
C[C@@H]1O[C@H]1P(=O)(O)O	nt	nt	-7.4%[1.9 µM]	nt	2.9	nt
CCOc1ccc(-c2nc3ccc(-c4nc5ccc(N6CCN(C)CC6)cc5[nH]4)cc3[nH]2)cc1	12.6µM*	nt	nt	nt	nt	nt
CNc1cc(Cl)c2nonc2c1[N+](=O)[O-]	28.9%	10µM*	-147.1%	6.31µM*	nt	?
CN1/C(=C\C=Nc2ccccc2)C(C)(C)c2ccccc21	nt	?	8.1%	-12.2%	9.6	?
O=C1C(=O)c2ccccc2-c2ccccc21	35.3%[38.3 µM]	3.16µM*	-96.4%	?	15.2	?
C=C1C(=O)O[C@H]2[C@H]1[C@H](OC(=O)CC(=O)O[C@@H]1C[C@@H](C)[C@@H]3C=CC(=O)[C@@]3(C)[C@H]3OC(=O)C(=C)[C@H]13)C[C@@H](C)[C@H]1C=CC(=O)[C@]12C	nt	-18.4%	4.47µM*	21.0%[9.22 µM]	nt	nt
CN(C)c1ncc(/C=C2/C(=O)NC(=S)N(C3CCCCC3)C2=O)cn1	7.6%	10µM*	8.7%	-2.4%	nt	-9.0%[46 µM]
CSc1ncc(/C=C2/C(=O)NC(=O)N(C3CCCCC3)C2=O)cn1	2.2%[38.3 µM]	?	2.0%	10.1%	5.6	11.9%
Cc1ccc(N)c(C(=O)c2ccc(Br)cc2)c1	9.2%	-27.5%	-25.0%	7.08µM*	nt	nt
Nc1c(C(=O)NCC2CCCO2)c2nc3ccccc3nc2n1Cc1ccco1 (centres undefined)	nt	-19.1%	-22.4%[10 µM]	-17.7%[9.22 µM]	nt	nt
CC1(C)C[C@H]2C=C(C=O)[C@]3(C=O)C[C@]3(C)[C@H]2C1	18.7%	12.6µM*	nt	8.91µM*	nt	?
C=C1C(=O)O[C@H]2C[C@@H](C)[C@@H]3C=CC(=O)[C@@]3(C)C[C@H]12	nt	-27.2%	43.5%[10 µM]	?	nt	nt
CN1/C(=C\C=C\C2=[N+](C)c3ccc4ccccc4c3C2(C)C)C(C)(C)c2ccccc21	-17.5%[38.3 µM]	7.94µM*	-114.2%	2.82µM*	-9.0	?
CCCCCCOc1ccc(C(=O)n2cnc(N)n2)cc1	34.8%[38.3 µM]	-2.5%[46.1 µM]	12.6µM*	nt	2.9	-3.7%
CCC(C(=O)O)C1CCC(C)C(C(C)C(O)C(C)C(=O)C(CC)C2OC3(C=CC(O)[C@@]4(CC[C@](C)(C5CC[C@@](O)(CC)C(C)O5)O4)O3)C(C)CC2C)O1 (some centres undefined)	-3.6%	nt	-307.8%	1.41µM*	nt	?
Cn1cc[n+](C)c1P(=S)(c1ccccc1)c1ccccc1	18.6%	5.01µM*	-5.8%	4.0%	nt	-14.4%[46 µM]
[Cl-].[Cl-].[Hg+2]	27.7%	nt	-74.7%	3.98µM*	nt	?
CC[C@H]1[C@@H]2C[C@@H]3[C@@H]4N(C)c5ccccc5[C@@]45C[C@@H]([C@H]2[C@@H]5O)N3[C@@H]1O	nt	nt	-7.0%	nt	nt	nt
O=C(O)/C=C\c1ccc[c]([Sb](=[O])([OH])[OH])c1	nt	nt	2.1%[10 µM]	nt	nt	nt
NS(=O)(=O)c1ccc(N=Cc2c(O)n(C3CCCCC3)c(=O)n(C3CCCCC3)c2=O)cc1	10.7%[38.3 µM]	10µM*	14.6%	?	17.4	?
SMILES	IMPase Li inh	NPSR antag	HTT ATP protect	HttQ103 aggreg	IMPase inh	LMNA splice mod
CN(C)C1C(=O)C(C(N)=O)=C(O)[C@@]2(O)C(=O)C3=C(O)c4c(O)cccc4[C@@](C)(O)C3CC12 (some centres undefined)	3.98µM*	nt	-51.7%	nt	nt	nt
C=C1C(=O)O[C@@H]2C[C@@H](C)[C@@H]3C=CC(=O)[C@@]3(C)[C@@H](OC(=O)CC(=O)O[C@H]3[C@@H]4C(=C)C(=O)O[C@@H]4C[C@@H](C)[C@@H]4C=CC(=O)[C@]43C)[C@H]12	nt	?	-97.5%[10 µM]	0.631µM*	nt	nt
COc1ccc2c3c1O[C@@H]1C(=O)CC[C@@]4(O)[C@@H](C2)N(CC2CC2)CC[C@]314	nt	nt	13.1%[1.9 µM]	nt	1.4	nt
Cc1cc([N+](=O)[O-])c2ccccc2[n+]1[O-]	nt	10µM*	-63.6%[10 µM]	?	nt	nt
CO[C@@H](C)[C@](O)(C(=O)OC1=CCN2CC[C@H](O)[C@H]12)C(C)C	nt	nt	-51.7%	nt	nt	nt
Nc1ccc(Br)cc1C(=O)c1ccccc1	-5.2%	1.1%	-24.4%	-2.9%	nt	20.6%[9.22 µM]
Cc1c([C@@H](C)C2NC[C@H](C)C[C@@H]2O)ccc2c1C[C@@H]1[C@H]2CC=C2C[C@@H](O)CC[C@@]21C (some centres undefined)	5.8%	nt	nt	nt	nt	nt
Cc1ccccc1[N+](=O)[O-]	6.9%	nt	-2.5%	nt	nt	nt
CCn1c(O)c(C=Nc2ccc(S(N)(=O)=O)cc2)c(=O)n(CC)c1=S	-6.1%	-36.6%	nt	?	nt	-22.9%
Nc1c(C(=O)NC2CCCC2)c2nc3ccccc3nc2n1CC1CCCO1 (centres undefined)	nt	12.6µM*	-10.6%	7.2%	3.1	-1.1%
CCn1nc(-c2ccccc2)nc2c(=O)n(C)c(=O)nc1-2	25.1%	3.98µM*	-41.7%[10 µM]	8.91µM*	6.2	?
[Cd+2].[Cl-].[Cl-]	-5.2%	nt	-213.5%	nt	nt	nt
COc1cc2c(cc1O)CCN[C@H]2C	nt	nt	2.2%	nt	nt	nt
N[C@H](Cn1oc(=O)[nH]c1=O)C(=O)O	nt	nt	-9.4%[1.9 µM]	nt	nt	nt
CN(C)[C@@H]1C(=O)C(C(N)=O)=C(O)[C@]2(O)C(=O)C3=C(O)c4c(O)cccc4[C@@](C)(O)[C@@H]3C[C@@H]12	nt	nt	-14.9%	nt	nt	nt
